# Reference: PubChem BioAssay AID1671192 (National Center for Advancing Translational Sciences (NCATS), 2021)
# Inconclusive results are not listed. Calls of active or inactive are those of the source. Calls follow the shape of the dose curve; as a rule, active = well fitted curve in the direction sought with a large enough effect; inconclusive = small, poorly fitted or top-dose-only effect, or another doubt; inactive = no such curve, though single readings can be large or run the other way.
# Target: Polyunsaturated fatty acid lipoxygenase ALOX15 (Homo sapiens) (UniProt P16050)
# Sequence (P16050 whole entry, looked up): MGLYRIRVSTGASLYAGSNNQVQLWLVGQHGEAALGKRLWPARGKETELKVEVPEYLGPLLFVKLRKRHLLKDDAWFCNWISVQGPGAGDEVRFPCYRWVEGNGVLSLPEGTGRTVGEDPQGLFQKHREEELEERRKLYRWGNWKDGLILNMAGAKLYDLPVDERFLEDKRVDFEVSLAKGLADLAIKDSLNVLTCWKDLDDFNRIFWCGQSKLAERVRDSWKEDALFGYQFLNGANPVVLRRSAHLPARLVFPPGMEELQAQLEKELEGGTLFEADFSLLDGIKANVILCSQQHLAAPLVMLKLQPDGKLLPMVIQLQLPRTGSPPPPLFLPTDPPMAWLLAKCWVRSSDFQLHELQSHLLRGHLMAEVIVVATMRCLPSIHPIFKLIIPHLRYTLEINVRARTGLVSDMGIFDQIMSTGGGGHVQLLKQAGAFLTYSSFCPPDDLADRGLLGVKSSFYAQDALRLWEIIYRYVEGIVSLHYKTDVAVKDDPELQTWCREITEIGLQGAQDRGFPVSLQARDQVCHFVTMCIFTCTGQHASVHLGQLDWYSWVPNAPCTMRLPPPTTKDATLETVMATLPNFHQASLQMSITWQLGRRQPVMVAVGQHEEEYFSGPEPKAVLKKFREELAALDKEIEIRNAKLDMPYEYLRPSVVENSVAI
# Experiment: Counterscreen qHTS for inhibitors of human arachidonate 12S-lipoxygenase (ALOX12): ALOX15 Assay
# Settings: purified ALOX15 enzyme activity; series mostly up to 110 µM
# Outline: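 Xylenol orange–ferric complex formation, read as the 573 nm to 405 nm absorbance ratio, tracks product from 50 uM arachidonic acid turned over for 30 min at RT. Enzyme is 40 nM ALOX15, pH 7.5 HEPES buffer, compound-preincubated 15 min.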
row,SMILES,outcome
1,CC(=O)N1CCCN(c2ncnc3c2CN(C2CCNCC2)C(=O)CN3C)CC1,inactive
2,Cc1cc(Cl)ccc1NC1CN(C(=O)OC(C)(C)C)C1,inactive
3,C[S+](=O)([O-])N1CCC(c2nnc3n2CCNC3)CC1,inactive
4,O=C1NCc2ccccc2CC12CCN(Cc1cnc3ccccc3c1)C2 (stereo not given),inactive
5,O=C(C1CCCC1)N1Cc2ccccc2CC2(CCN(Cc3ccncc3)C2)C1 (stereo not given),inactive
6,O=C(O)c1cccc(-c2ccc(OC(F)(F)F)cc2)c1,inactive
7,N#Cc1cccnc1-c1ccc(C(=O)O)cc1,inactive
8,Cn1nc(C2CCNC2)c2c(C(=O)NCc3ccncc3)cc(C3CC3)nc21 (stereo not given),inactive
9,COc1ccc(-c2cc(C(=O)NC3CC3)c3c(C)nn(-c4ccccc4)c3n2)cc1,inactive
10,c1ccc(NCCN2CCCC2)cc1,inactive
11,CNC(C)c1c(F)cccc1F (stereo not given),inactive
12,CSc1ccc(-c2ccc(C(=O)O)cc2)cc1,inactive
13,Cn1nc(C2CCNC2)c2c(C(=O)NC3CC3)cc(C3CC3)nc21 (stereo not given),inactive
14,O=C1NCc2ccccc2CC12CCN(C/C=C/c1ccccc1)CC2,inactive
15,O=C(NCC(F)(F)F)c1cc(C2CC2)nc2c1c(C1CCCN1)nn2-c1ccccc1 (stereo not given),inactive
16,O=C1NCc2ccccc2CC12CCN(Cc1ccccc1OC(F)(F)F)C2 (stereo not given),inactive
17,CN(C)c1ccc(CN2CCn3c(nnc3C3CCNCC3)C2)cc1,inactive
18,COc1ccc(C(=O)N2CCc3nc(C4CC4)nc(-c4ccc(OC)cc4)c3C2)cc1,inactive
19,O=C1NCc2ccccc2CC12CCCN2Cc1ccc(Cl)s1 (stereo not given),inactive
20,O=C1NCc2ccccc2CC12CCN(Cc1c(F)cccc1F)C2 (stereo not given),inactive
